Measurements as given in the OligoGym collection.

The sequences below were run against ZNF32 (assay: pooled miR-30 sensor sort-seq; sequence = guide strand). Conditions: shRNA.
Also: reference of the scale not given here.

Sequence | sensor-assay potency score (higher = more potent)
TTGAGGATCCTGTAGCCTCAGA | -1.2
TTAGACTACCTTTTTGCCGGAA | -0.355
TGAATCTTCCTGTAGTGTCTTC | -0.275
ATATCTTCCATGACAGTCCAGC | -0.761
TGTAGTGTCTTCGAATCTGGGG | 0.479
TCTTCCTGTAGTGTCTTCGAAT | -1.44
TCTTCCATGACAGTCCAGCAGG | -1.26
TAGTGTCTTCGAATCTGGGGAT | -0.0716
TTGATGTGTAACAAGATTGCCT | 0.254
TATCCCAGCTTGAGGATCCTGT | -0.615
TAACGTTAGACTACCTTTTTGC | -0.0672
TTGAAGAACGCTACATTCTGGG | 0.82

These sequences were tested against ZNF343 in the same assay as above. Conditions: shRNA.

Sequence | sensor-assay potency score (higher = more potent)
TTGAGGATGGACTTACTTCTAA | -0.709
ATAGTCTCTACATTTTCCCCAT | -0.495
TAGAAGGCAAGCCTTTCGCTTT | -0.611
TTGACTTATGACTAAAGCCTCG | -0.75
TTTCGCTTTATGATTTTGGGTC | -0.0502
TTGACTTGTCACAAAAGCCTCG | -0.0132
TTGACTTCTGGCTAAAACCTCG | -0.583
TTTGACTTATGACTAAAGCCTC | -0.874
TTTGATGAGATCTGAGTTCTGG | 0.519
TTGATGAGATCTGAGTTCTGGC | 0.144
TATCATTAGAAGGCAAGCCTTT | -0.78
TACATGTTGACTGAGGAACTGC | -0.356

The sequences below were run against ZNF383 in the same assay as above. Conditions: shRNA.

Sequence | sensor-assay potency score (higher = more potent)
TATATTCCAAAACATCTCCAAA | -1.29
TAACATGTGAACCACAACTAAA | -1.41
TTCTATTTCATAAACTTCCTTC | -0.0685
TCTCTGATGTTGAACAAGCTTT | -0.743
TTGAATAAATTGTGAGTTCTGA | -0.124
TAAATTGTGAGTTCTGACTAAA | -0.929
TTGAGCAATAACTAAAGGCCTT | -0.458
TTCTTTAGAGATAATAACTTGG | -0.196
TAACTTGGTTTCACACATCGAT | 0.203
TTGAACAAGCTTTGAGCTCTGG | 0.42
TAAGATTTGAGCAATAACTAAA | -1.31

Each sequence was assayed against ZNF384 in the same assay as above. Conditions: shRNA.

Sequence | sensor-assay potency score (higher = more potent)
TTTATCTTTGTTGTGTTGCCGT | 0.173
TTGATGAACATTGTGTTCTCGA | 0.78
TTGGAGTAGAATGTCAGTGAGC | -0.969
ATAAGGGTCATTCATCTCGGGC | -1.42
TTGAGCTTGAGCCTGGGCCTGG | -0.952
